Screening results deposited in PubChem by The Scripps Research Institute Molecular Screening Center.
hgDAF-12 ag = H. glycines DAF-12 receptor agonists, primary screen, cell-based, luminescence, HEK293, GAL4 fusion, UAS-luciferase; activation, % at 6.8 µM; Nuclear hormone receptor DAF-12 (Heterodera glycines), GAL4 fusion; HEK293 GAL4-hgDAF12 UAS-luciferase reporter, agonist luminescence; normalized to butyrate control; actives 1.8% (n = 370,000);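 active means activation above a cutoff set at the mean of all screened compounds plus 3 SD, cut at about 10% in these data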;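 further: 0% = DMSO wells and 100% = sodium butyrate wells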
SMARCA2 activ = SMARCA2 (BRM) function activators, primary screen, cell-based, luminescence, high throughput. MG213 cells, MMTV-luciferase reporter, dexamethasone, overnight. activation, % at 9.1 µM. actives 1% (n = 370,000); in the data active means activation above about 7.8%;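 further: 0% = vehicle wells and 100% = reference activator wells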
DAX1 inh-1 = DAX1 (NR0B1) inhibitors on StAR promoter, primary screen, cell-based, luminescence, SF-1 (NR5A1), full-length DAX-1. HEK293T StAR-luciferase reporter, SF-1/DAX-1 repression relief. actives 1.1% (n = 370,000). inhibition, % at 6.8 µM;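 active means inhibition above the mean over all tested compounds plus 3 SD, cut at about 3.6% in these data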;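 further: 0% = DAX-1 cells with DMSO and 100% = cells lacking DAX-1 with DMSO; higher inhibition means more luminescence from relief of DAX-1 repression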
ssDAF-12 act = S. stercoralis DAF-12 nuclear receptor activators, primary screen, cell-based, luminescence, HEK293, GRIP1 co-expression, lit1-tk-luc | Nuclear hormone receptor DAF-12 (Strongyloides stercoralis) | HEK293 ssDAF-12/GRIP1 lit1-tk-luc reporter; % of 3 µM dafachronic acid response | activation, % at 6.8 µM | actives 1% (n = 370,000) | AID 652126, 2013;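 active means activation above the mean over all tested compounds plus 3 SD, cut at about 0.9% in these data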;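 further: 0% = DMSO-only wells and 100% = 3 µM delta7-dafachronic acid wells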
DAX1 inh-2 = DAX1 (NR0B1) inhibitors, primary screen, cell-based, HEK293, Gal4-DAX1, luciferase luminescence; HEK293 Gal4-DAX1 luciferase reporter; inhibition, % at 6.75 µM; AID 504766, 2011; actives 0.99% (n = 340,000); Nuclear receptor subfamily 0 group B member 1 (Homo sapiens), P51843;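 active means inhibition above the mean over all tested compounds plus 3 SD, cut at about 4.2% in these data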;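 further: 0% = DAX1-transfected cells with DMSO and 100% = empty-vector control cells with DMSO; inhibition shows as a rise in luminescence from relieved DAX1 repression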
Target sequence (P51843 207-470 limits assumed): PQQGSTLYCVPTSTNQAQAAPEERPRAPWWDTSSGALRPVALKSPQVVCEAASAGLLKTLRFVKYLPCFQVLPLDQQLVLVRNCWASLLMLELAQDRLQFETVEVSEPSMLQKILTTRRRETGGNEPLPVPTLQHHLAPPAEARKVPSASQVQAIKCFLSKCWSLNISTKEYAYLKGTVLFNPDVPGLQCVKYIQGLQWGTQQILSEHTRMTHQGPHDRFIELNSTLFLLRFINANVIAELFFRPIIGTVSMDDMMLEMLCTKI
hcDAF-12 act = H. contortus DAF-12 nuclear receptor activators, primary screen, cell-based, luminescence, HEK293, lit1-tk-luc reporter. HEK293 hcDAF-12 lit1-tk-luc reporter; 0% DMSO, 100% Δ7-dafachronic acid. activation, % at 6.8 µM. actives 1.4% (n = 370,000). AID 652067, 2013;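 active means activation above the mean of all tested compounds plus 3 SD, cut at about 5.5% in these data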;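 further: 100% = response to 3 µM Δ7-dafachronic acid high control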
DAX1 inh confirm = DAX1 (NR0B1) inhibitors relieving SF-1 repression, confirmation, cell-based, luminescence, HEK293T, full-length DAX-1, SF-1 activated StAR promoter; HEK293T StAR-promoter luciferase reporter, SF-1/DAX-1 repression; actives 87% (n = 2,400); shares compounds with DAX1 inh-1; inhibition, % at 6.8 µM;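 active means inhibition above the average of every tested compound plus 3 SD, cut at about 3.8% in these data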;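 further: 0% = DAX-1 cells with DMSO and 100% = no DAX-1 control cells with DMSO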
SF1 mutant ctr = StAR reporter signal changes without DAX1, counter-screen for DAX1 inhibitor project, cell-based, luminescence, AF-2 mutant SF-1, transactivation; inhibition, % at 6.8 µM; AID 652136, 2013; HEK293 StAR-luciferase, SF-1 AF2 mutant; actives 78% (n = 2,400); shares compounds with DAX1 inh-1;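 active means inhibition above the mean of all tested compounds plus 3 SD, cut at about 3% in these data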;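 further: 0% = DAX-1 transfected cells with DMSO and 100% = cells without DAX-1 with DMSO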
Numbers without * were called inactive; nt = not tested or not shown. Shown are actives, neighbours in structure and some others; about 4.8% of the full set was active somewhere.

SMILES	hgDAF-12 ag	SMARCA2 activ	DAX1 inh-1	ssDAF-12 act	DAX1 inh-2	hcDAF-12 act	others
O=C(CSc1ccccn1)Nc1ccc2c(c1)CCC2	6	6	5.0*	0	3	0	DAX1 inh confirm=7.2*;SF1 mutant ctr=5.5*
Cc1nc(SCn2nnc3ccccc3c2=O)nc(C)c1C	-1	2	1	-1	1	-2
COc1ccccc1CNC(=O)c1[nH]c(C)c(C(C)=O)c1C	-2	-4	0	-1	-1	-1
COc1ccc(NC(=O)CSc2nnc(N)s2)c([N+](=O)[O-])c1	0	-5	0	-2	-1	-2
CCCCOc1ccccc1C1CC(=O)NC2=C1C(=O)CCC2 (configuration not stated)	-1	0	-1	-1	-1	1
O=C(NC(Nc1ccccn1)C(Cl)(Cl)Cl)c1ccccc1 (configuration not stated)	0	-3	-1	-2	0	-1
CCc1ccc(NC(=S)N2CCCC2)cc1	12*	4	5.3*	0	1	6.0*	DAX1 inh confirm=8.6*;SF1 mutant ctr=3.9*
COc1ccc(-c2ncncc2-c2ccccc2)c(O)c1	3	2	0	-1	1	-2
OC(CNCc1ccc(-c2ccccc2)cc1)c1ccccc1 (configuration not stated)	-3	-1	0	-1	-2	-2
CCCCC(=O)NC(=S)NNC(=O)CC#N	0	-1	4.7*	-1	1	-2	DAX1 inh confirm=2;SF1 mutant ctr=0
CC1=CC(c2ccccc2)n2nnnc2N1 (configuration not stated)	3	-3	0	0	11*	-1
COc1cccc(NC(=O)N2CCc3ccccc3C2)c1	8	1	6.1*	0	2	4	DAX1 inh confirm=8.4*;SF1 mutant ctr=7.1*
Cc1cccc(-c2cc3nc4c(c(NCc5ccco5)n3n2)CCCC4)c1	12*	6	5.0*	0	2	0	DAX1 inh confirm=5.4*;SF1 mutant ctr=3.1*
Cc1ccccc1-n1cc(-c2ccc(Br)cc2)nc1SCC(N)=O	-2	-3	0	-1	nt	-3
O=C(c1ccco1)N1CCN(c2ccc(N3CCCCC3)nn2)CC1	4	4	7.8*	0	2	4	DAX1 inh confirm=7.3*;SF1 mutant ctr=6.4*
CC(C)NC(=O)C(=O)NNC(=O)C12CC3CC(CC(C3)C1)C2	2	-1	0	-1	0	1
O=C(CSc1nnc(NC(=O)c2ccccc2F)s1)NCc1ccco1	7	3	6.3*	0	1	2	DAX1 inh confirm=5.9*;SF1 mutant ctr=6.4*
Cc1nc2cc(NC(=O)c3ccco3)ccc2n1C	12*	5	7.7*	0	0	2	DAX1 inh confirm=11*;SF1 mutant ctr=7.4*
O=C(Nc1ccc(Br)cc1)N1CCCCCC1	7	4	7.2*	0	1	1	DAX1 inh confirm=4.8*;SF1 mutant ctr=3.3*
COc1ccc(-c2oc3c(c2C#CC2(O)CCCCC2)C(OC)CCC3)cc1 (configuration not stated)	3	5	5.6*	-1	nt	-2	DAX1 inh confirm=-1;SF1 mutant ctr=-1
COC(=O)COc1ccc(NC(=O)c2ccco2)cc1	-1	-1	0	-1	1	0
Cc1ccc(NC(=O)c2ccc3snnc3c2)cc1C	7	3	6.5*	0	1	3	DAX1 inh confirm=9.4*;SF1 mutant ctr=0
Cc1ccc(-n2ncc3c(N4CCCC(C)C4)ncnc32)c(C)c1 (configuration not stated)	11*	3	4.8*	0	2	2	DAX1 inh confirm=7.2*;SF1 mutant ctr=5.5*
O=C(CSc1n[nH]c(=O)n1C1CC1)Nc1ccccc1	-1	-2	11*	-2	0	0	DAX1 inh confirm=2;SF1 mutant ctr=2
CC(=O)Nc1ccccc1C(=O)C(=O)Nc1ccc(C)c(F)c1	7	5	2	-1	1	4
SMILES	hgDAF-12 ag	SMARCA2 activ	DAX1 inh-1	ssDAF-12 act	DAX1 inh-2	hcDAF-12 act	others
COc1ccc(/C=C2/SC(=S)N(Cc3ccccc3)C2=O)cc1O	-1	0	0	-1	-1	0
O=C(Nc1ncccc1O)c1ccc(NS(=O)(=O)c2ccc3[nH]c(=O)[nH]c3c2)cc1	5	-1	15*	0	2	-1	DAX1 inh confirm=19*;SF1 mutant ctr=15*
COc1cc(/C=C2\C(=O)N(C)C(=S)N2C)ccc1O	1	4	0	-1	0	-2
CC(C)NC(=O)N[C@H]1CC[C@H](CC(=O)NCc2ccc(Oc3ccccc3)cc2)O[C@@H]1CO	2	-4	4.5*	-1	nt	0	DAX1 inh confirm=0;SF1 mutant ctr=3
Cc1ccc(N2CCN(C(=O)c3cccs3)CC2)cc1C	4	1	0	-1	2	0
CCOc1ccc(NC(=O)COc2ccc(C(=O)NCCc3ccccc3)cc2)cc1	0	0	0	0	0	1
O=C(Nc1ccn(CCCN(CCCn2ccc(NC(=O)OCc3ccccc3)nc2=O)CCc2cc3ccccc3[nH]2)c(=O)n1)OCc1ccccc1	-2	0	-1	-1	2	-1
CC(=O)Nc1ccc(C(=O)NCC2(N3CCCCC3)CCCCC2)cc1	1	0	4.6*	-1	1	0	DAX1 inh confirm=5.3*;SF1 mutant ctr=3.0*
CCOC(=O)[C@]12CCCC=C1N(Cc1ccc3c(c1)OCO3)C(=O)[C@H](CC(=O)NCc1cccc3ccccc13)C2	3	2	6.2*	-1	nt	-1	DAX1 inh confirm=0;SF1 mutant ctr=2
CC(C)C(c1nnnn1Cc1ccco1)N1CCN(c2nc3ccccc3s2)CC1 (configuration not stated)	-2	-2	0	-1	-1	-1
CCOC(=O)C1CCN(C(=O)c2cc3cc4ccc(C)cc4nc3o2)CC1	7	-1	7.5*	0	0	2	DAX1 inh confirm=8.0*;SF1 mutant ctr=4.9*
CC(=O)Nc1ccc(-c2ccnc3c2CC(C(=O)NCc2ccco2)O3)cc1 (configuration not stated)	-2	-3	4.7*	1	nt	5	DAX1 inh confirm=12*;SF1 mutant ctr=-6
CN1C2CCC1CC(NC(=O)CSc1ccc(Cl)cc1)C2 (configuration not stated)	-1	-1	1	0	2	0
Cc1cccc(C)c1-n1nnnc1C1c2ccccc2C(=O)N1C1CC1 (configuration not stated)	0	0	4.9*	-1	nt	0	DAX1 inh confirm=-2;SF1 mutant ctr=-1
CCOc1ccc(S(=O)(=O)N2CCCCC2)cc1NC(=O)CC1OC(=O)c2ccccc21 (configuration not stated)	-1	-2	-1	-1	-3	-2
